# Assay outcomes from PubChem BioAssay.
# ALOX12 inhib: 12-hLO (ALOX12) enzyme inhibition. P18054. purified 12-hLO, xylenol orange hydroperoxide absorbance. Potency, µM (doses to about 57.1 µM), hits mostly inhibitors. actives 0.12% (n = 150,000). AID 1452; active = well fitted inhibition curve with a large enough effect; inconclusive = small, poorly fitted or top-dose-only effect; note: nearly all actives have a fitted effect of over 55% in size
#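 Purified human 12hLO (150 nM), preincubated 15 min with compound, then 40 uM arachidonic acid for 30 min, room temperature, Hepes pH 7.0 with 0.01% Triton X-100. Hydroperoxide detected by ferrous iron/xylenol orange; 573/405 nm absorbance ratio gives reaction progress.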
# ALDH1A1 inh: ALDH1A1 (human) enzyme inhibition; actives 7.3% (n = 220,000); Potency, µM (doses to about 75.3 µM), actives largely listed as inhibitors; Purified ALDH1A1, NADH fluorescence, propionaldehyde substrate; AID 1030; P00352
# Target sequence (P00352 whole entry, looked up): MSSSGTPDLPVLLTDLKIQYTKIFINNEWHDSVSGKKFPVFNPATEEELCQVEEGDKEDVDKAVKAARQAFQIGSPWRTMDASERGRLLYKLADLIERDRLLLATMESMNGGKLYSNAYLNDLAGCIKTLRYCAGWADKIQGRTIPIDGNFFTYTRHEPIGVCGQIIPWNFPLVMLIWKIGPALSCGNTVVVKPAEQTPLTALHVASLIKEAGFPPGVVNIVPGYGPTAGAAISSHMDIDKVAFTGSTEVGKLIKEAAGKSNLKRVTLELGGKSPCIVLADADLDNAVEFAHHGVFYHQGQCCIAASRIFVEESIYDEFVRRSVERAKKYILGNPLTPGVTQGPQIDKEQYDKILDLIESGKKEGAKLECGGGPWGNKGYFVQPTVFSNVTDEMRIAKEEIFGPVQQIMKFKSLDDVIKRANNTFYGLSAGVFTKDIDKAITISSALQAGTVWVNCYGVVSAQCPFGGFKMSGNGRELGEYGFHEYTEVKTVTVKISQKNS
# HPGD inh: HPGD (human) dehydrogenase inhibition; P15428; purified HPGD, NADH fluorescence kinetic, PGE2 substrate; Potency, µM, most hits filed as inhibitors; actives 4.3% (n = 150,000)
#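 20 nM HPGD preincubated 15 min at room temperature with compound in 50 mM Tris-HCl pH 8, 0.01% Tween 20. Started with 1 mM NAD+ and 30 uM prostaglandin E2; NADH fluorescence (360/450 nm) read 5 times over 30-s intervals, last minus first.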
# PNC assembly inh: inhibitors of perinucleolar compartment assembly. PC3M PTB-GFP, PNC prevalence imaging, 16 h; hits give low values. activity change (PNC), negative = inhibition, % at 10 µM. actives 3.1% (n = 140,000);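 active = readout at or below -70, meaning at least 70% loss of cells showing the perinucleolar compartment, a nuclear body marking cancer cells; inconclusive = readout between -30 and a set limit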
#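 Read-out is percentage of cells bearing a perinucleolar compartment, from automated 20x imaging of fixed, Hoechst-stained PC3M PTB-GFP cells. Cells were seeded 4 h, then exposed 16 h to compound (23 nl of library stock) in duplicate plates.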
# LMNA splice mod: LMNA splicing modulation. HeLa LMNA splicing GFP/RFP minigene ratio, 48 h. Potency, µM (doses to about 46.1 µM), most hits filed as inhibitors. actives 0.01% (n = 200,000). AID 1487; active = well fitted inhibition curve with a large enough effect in the signal ratio, with a control signal flat, not every such curve was filed as active; inconclusive = small, poorly fitted or top-dose-only effect, or effect the other way, or a change in a side signal; the % refers to the signal ratio
#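 S3 HeLa cells stably expressing lamin A-EGFP splicing minigene plus DsRed2, 600 cells/well, 48 h compound exposure at 37C. Laser-scanning cytometry; analysed as GFP (500-530 nm)/RFP (575-640 nm) total intensity ratio; 0.5% DMSO vehicle.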
# Numbers stand for hits; i = inactive; ? = inconclusive; nt = not tested or not shown; [ ] = remark or other dose. A selection: hits, their analogues and other compounds. The true share with any hit is near 10%. Unless noted, calls come from the whole dose curve; as a rule, active = well fitted inhibition curve with a large enough effect (not every such curve was filed as active); inconclusive = small, poorly fitted or top-dose-only effect, or another doubt; inactive = no such curve, though single readings can be large or run the other way.
SMILES,ALOX12 inhib,ALDH1A1 inh,HPGD inh,PNC assembly inh,LMNA splice mod
CCOc1ccc(-c2nnc(-c3ccc(OC)cc3)o2)cc1,i,i,i,i,i
O=C1CSc2ccccc2N1Cc1ccccc1F,i,22.4µM,i,?,i
Cc1ccc(S(=O)(=O)Nc2nc3ccc(S(=O)(=O)N4CCCC4)cc3s2)cc1,i,0.16µM,13µM,i,i
O=C(N/N=C/c1cc([N+](=O)[O-])ccc1O)C12CC3CC(CC(C3)C1)C2,nt,0.89µM,nt,nt,?
Clc1ccc(-n2cnnn2)cc1,i,i,i,i,i
CC(=O)N(CC(O)CN(C(C)=O)c1c(I)c(C(=O)NC[C@@H](O)CO)c(I)c(C(=O)NC[C@@H](O)CO)c1I)c1c(I)c(C(=O)NC[C@@H](O)CO)c(I)c(C(=O)NC[C@@H](O)CO)c1I,i,i,i,nt,?
COc1ccc(CSc2nc(C)cc(=O)[nH]2)cc1Br,i,i,16µM,i,?
CCOC(=O)c1c(C)c(C(=O)NCc2ccco2)c(C)n1C,nt,i,nt,nt,nt
COc1ccc(NC(=O)CC2CCCC2)cc1S(=O)(=O)N1CCCCC1,i,i,i,i,?
CCc1cc2c(=O)c(-c3ccc4c(c3)OCCO4)c(C)oc2cc1OS(C)(=O)=O,i,4.5µM,i,i,?
COc1ccc2oc(=N)c(-c3nnc4n3CCCCC4)cc2c1,i,?,?,i,i
CC(C)CNC(=O)CSc1nnc(-c2cccc(S(=O)(=O)N3CCCCC3)c2)o1,i,i,i,-128,?
Cc1ccc(N2C(=O)c3sc4nnc(C)c(=O)n4c3C2=O)cc1,i,18µM,i,i,i
c1ccc2c(c1)CCN(c1nc3cc4c(cc3s1)OCO4)C2,i,25µM,32µM,?,?
FC(F)(F)c1ccccc1-c1cc(NCc2cccnc2)ncn1,nt,i,nt,nt,i
CC(C)CCn1c(SCC(=O)c2ccccc2)nc2c1c(=O)[nH]c(=O)n2C,i,18µM,i,i,i
Cc1cc2c(cc1S(=O)(=O)N(CCN(C)C)Cc1ccco1)OCC(=O)N2,nt,nt,nt,nt,i
FC(F)(F)c1ccccc1-c1nc(NCc2cccnc2)c2ccccc2n1,nt,i,nt,nt,i
C=CCN1C(c2ccc(Br)cc2)=CS/C1=C(/C#N)c1nnc(N2CCOCC2)n1-c1ccccc1,i,3.2µM,i,i,?
O=C(CN(CC1CCCO1)C(=O)CCC(=O)Nc1ccccn1)NCc1ccccc1 (stereo not drawn),i,i,i,-100,i
O=C(CSc1n[nH]c(-c2cc(Cl)ccc2Cl)n1)NCCN1C(=O)CSC1=O,i,i,16µM,i,i
COc1cc(NC(=O)N2CCC(CN3CCCCCC3)CC2)cc(OC)c1OC,nt,nt,nt,nt,i
Cn1c(=O)c2c(nc(CN3CCC(C(N)=O)CC3)n2Cc2c(Cl)cccc2Cl)n(C)c1=O,i,14.1µM,i,?,i
Cc1nc(NC(N)=S)sc1C(=O)Nc1ccccc1,i,?,i,i,i
N#Cc1nc(-c2ccco2)oc1N1CCCC1,i,?,?,i,i
SMILES,ALOX12 inhib,ALDH1A1 inh,HPGD inh,PNC assembly inh,LMNA splice mod
Cc1ccc(S(=O)(=O)/C=C\C#N)cc1,i,0.011µM,3.5µM,nt,nt
COC(=O)c1ccc(C(NC(=O)OCc2ccccc2)/C(C)=C/[C@@H](C)C(=O)NCCN2CCOCC2)cc1 (stereo partly drawn),i,i,i,nt,nt
CC(=O)c1ccc(NC(=O)CSc2nc(-c3ccccc3C)nc3c2c(=O)n(C)c(=O)n3C)cc1,nt,nt,nt,nt,i
c1ccc(Cn2nnnc2C(c2ccccc2)N2CCN(c3nc4ccccc4s3)CC2)cc1 (stereo not drawn),i,11µM,i,i,i
C[C@@]1(O)CCOC(=O)C1,i,i,i,nt,?
CC(C)Sc1nc2c(c(=O)[nH]c(=O)n2C)n1Cc1ccc(Cl)cc1,i,35µM,?,i,i
Cc1ccc(-n2nc(C(=O)NC(C)C)c(=O)n(C)c2=O)cc1,nt,nt,nt,nt,i
O=C(COc1ccc([N+](=O)[O-])cc1)N/N=C/c1cc([N+](=O)[O-])ccc1N1CCOCC1,i,3.5µM,i,i,?
COCCNC(=S)N/N=C/c1ccc(N2CCOCC2)cc1,i,?,?,?,?
COC(=O)C1(C(=O)OC)C[C@@H]2CON=C2[C@H]1c1ccccc1,i,i,i,nt,nt
CC1Cn2cc(C(=O)Nc3cccc(C(F)(F)F)c3)c(=O)c3c(Cl)ccc(c32)O1 (stereo not drawn),nt,nt,nt,nt,i
Cc1cccc(/C(N)=N/OC(=O)c2cccnc2)c1,nt,i,nt,nt,i
